In PubChem BioAssay one finds z-score and composite z-score data, which are given here for ten compounds.

The structures appear in SMILES notation. Activity calls are given as the source filed them. Unless noted, how the calls were made is not given here.

A short description of test [1]: HepG2 liver cancer cell viability effects, profiling panel, resazurin fluorescence, 24 h, PK04 Diversity Set (AID 1172). Conditions: higher = more signal.
Test [2] is described as follows: basal S. cerevisiae growth modulation, no modifier, primary screen, OD600, strain BY4716, 24 h, basal condition (AID 1173). As to conditions: OD600, 24 h, higher = more signal, called active from +8 up or from −8 down.
Test [3] in a line: MM1S myeloma cell viability, profiling panel, resazurin fluorescence, basal, 24 h, PK04 Diversity Set (AID 1174). As to conditions: higher = more signal, called active from +8 up or from −8 down. A general note: The colour change of resazurin is a common sign of viable cells or microbes.
Test [4] concerns the target Dihydroorotate dehydrogenase (quinone), mitochondrial (Plasmodium falciparum (isolate 3D7)) (UniProt Q08210). As to the kind of experiment: PfDHODH enzyme inhibitors, primary screen, biochemical, C-terminal His tag, absorbance 600 nm (AID 1175).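 Further: recombinant parasite enzyme with a five histidine tag at its C terminus.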 As to conditions: DCIP absorbance 600 nm, higher = more signal, called active from +8 up or from −8 down.
Test [5] in a line: P. aeruginosa biofilm formation inhibitors, primary screen, strain PAO1, LB-PBS medium, absorbance 600 nm (AID 1176). Conditions: P. aeruginosa PAO1 growth/biofilm, A600, 12 h; higher = more signal.
The nature of test [6]: S. cerevisiae RM11-1a growth modifiers, primary screen, strain RM11-1a, OD600, basal, 24 h (AID 1177).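 Further: cultures grown under basal conditions with no added stressor.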 As to conditions: OD600, 24 h, higher = more signal, called active from +8 up or from −8 down.
Test [7] is described as follows: E. coli acrAB mutant growth effects, primary screen, E. coli filamentation inducers, strain DRC39, OD650, 24 h (AID 1178).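 Further: growth measured as culture turbidity by optical density at 650 nm.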 As to conditions: higher = more signal, called active from +8 up or from −8 down.
The nature of test [8]: E. coli acrAB mutant growth effects, primary screen, E. coli filamentation inducers, strain DRC39, OD650, 48 h (AID 1179).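 Further: screen aims at cell division blockers that make cells filament.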 As to conditions: E. coli DRC39 delta-acrAB growth, higher = more signal, called active from +8 up or from −8 down.
Test [9] is described as follows: RPMI8226 myeloma cell viability, profiling panel, resazurin fluorescence, basal, 24 h, PK04 Diversity Set (AID 1180).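 Further: RPMI8826 multiple myeloma cell line at 5000 cells per well.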 Conditions: higher = more signal.
Test [10] deals with E3 ubiquitin-protein ligase XIAP (Homo sapiens) (UniProt P98170). Kind of test: XIAP binders, primary screen, biophysical, small-molecule microarray, fluorescence 635 nm (AID 1181).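 Further: score merges 667 nm emission and signal to noise over triplicate slides.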 As to conditions: small-molecule microarray binding, higher = more signal.
Sequence of E3 ubiquitin-protein ligase XIAP (Homo sapiens) (P98170 whole entry, looked up): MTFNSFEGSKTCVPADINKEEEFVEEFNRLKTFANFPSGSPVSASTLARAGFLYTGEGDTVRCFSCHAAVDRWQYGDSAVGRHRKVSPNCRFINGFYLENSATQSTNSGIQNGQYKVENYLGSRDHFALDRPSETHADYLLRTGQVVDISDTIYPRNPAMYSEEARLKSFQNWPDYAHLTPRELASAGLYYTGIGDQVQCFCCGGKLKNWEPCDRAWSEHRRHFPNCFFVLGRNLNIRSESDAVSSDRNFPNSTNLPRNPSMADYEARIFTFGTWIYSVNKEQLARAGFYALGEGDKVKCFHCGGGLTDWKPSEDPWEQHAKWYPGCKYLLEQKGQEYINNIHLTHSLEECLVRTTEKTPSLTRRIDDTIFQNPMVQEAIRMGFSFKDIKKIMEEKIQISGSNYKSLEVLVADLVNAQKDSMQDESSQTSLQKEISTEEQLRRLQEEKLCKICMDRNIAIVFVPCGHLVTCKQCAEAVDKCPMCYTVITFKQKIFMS
The test system of test [11] is XIP peptide (Xip251-270) binding. Kind of test: small-molecule binders of XIP peptide, primary screen, biochemical, small-molecule microarray, fluorescence 635/667 nm, 0.1 µg/mL protein (AID 1182). Conditions: fluorescent protein binding, 635 nm, higher = more signal, called active from +8 up or from −8 down.
In the next test the test system is XIP peptide (Xip251-270). As to the kind of experiment: small-molecule binders of XIP peptide, primary screen, biochemical, small-molecule microarray, fluorescence 635/667 nm, 0.5 µg/mL protein (AID 1183). Conditions: small-molecule microarray binding, fluorescence 635 nm; higher = more signal.
Test [12] can be described thus: Plasmodium falciparum growth inhibition, primary screen, strain 3D7, DAPI fluorescence, 100 nL (AID 1184).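 Further: parasites grown inside human red blood cells in medium with human serum.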 As to conditions: P. falciparum 3D7 growth, 3 d, higher = more signal.
The target of test [13] is Homeobox protein Hox-A13 (Mus musculus) (UniProt Q62424). Kind of test: inhibitors of HoxA13-DNA binding, primary screen, biochemical, fluorescence polarization, labeled oligonucleotide (AID 1185). Conditions: 15 min, higher = more signal, called active from +8 up or from −8 down.
Sequence of Homeobox protein Hox-A13 (Mus musculus) (Q62424 whole entry, looked up): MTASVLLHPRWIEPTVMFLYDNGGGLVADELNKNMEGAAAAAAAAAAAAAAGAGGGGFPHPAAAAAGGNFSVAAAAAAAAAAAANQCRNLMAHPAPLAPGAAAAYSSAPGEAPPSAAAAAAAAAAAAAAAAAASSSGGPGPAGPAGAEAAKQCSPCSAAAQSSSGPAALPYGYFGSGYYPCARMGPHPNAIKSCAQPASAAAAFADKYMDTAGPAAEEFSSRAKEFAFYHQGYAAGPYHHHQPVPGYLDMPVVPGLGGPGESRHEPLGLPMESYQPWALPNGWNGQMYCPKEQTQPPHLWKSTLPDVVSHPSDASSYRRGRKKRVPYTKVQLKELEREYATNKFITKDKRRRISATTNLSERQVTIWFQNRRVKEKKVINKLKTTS
A short description of test [14]: inhibitors of hydroxyurea-induced Chk1 phosphorylation, primary screen, imaging, HeLa, phospho-Chk1 antibody, percent positive cells (AID 1186). Conditions: hydroxyurea-induced phospho-Chk1 immunofluorescence imaging, higher = more signal.
The nature of test [15]: inhibitors of hydroxyurea-induced Chk1 phosphorylation, primary screen, imaging, HeLa, phospho-Chk1 nuclear intensity (AID 1187). As to conditions: hydroxyurea-induced phospho-Chk1 immunofluorescence imaging, higher = more signal.

Sequence of Dihydroorotate dehydrogenase (quinone), mitochondrial (Plasmodium falciparum (isolate 3D7)) (Q08210 whole entry, looked up): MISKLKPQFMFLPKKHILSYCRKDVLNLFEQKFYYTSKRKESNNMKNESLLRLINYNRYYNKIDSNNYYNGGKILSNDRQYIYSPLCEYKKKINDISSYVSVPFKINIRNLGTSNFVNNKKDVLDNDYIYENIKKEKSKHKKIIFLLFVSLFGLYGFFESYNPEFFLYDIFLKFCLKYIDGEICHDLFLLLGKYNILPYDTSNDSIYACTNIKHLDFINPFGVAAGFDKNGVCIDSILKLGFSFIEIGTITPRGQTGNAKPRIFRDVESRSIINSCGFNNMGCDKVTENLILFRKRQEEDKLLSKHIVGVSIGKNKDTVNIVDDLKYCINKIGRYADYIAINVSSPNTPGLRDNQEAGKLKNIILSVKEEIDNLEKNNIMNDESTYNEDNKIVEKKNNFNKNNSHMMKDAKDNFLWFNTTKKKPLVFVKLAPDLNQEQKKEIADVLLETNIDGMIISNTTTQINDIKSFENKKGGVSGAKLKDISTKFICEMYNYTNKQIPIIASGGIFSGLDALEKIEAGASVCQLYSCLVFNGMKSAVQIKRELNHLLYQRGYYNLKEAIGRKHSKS

Regarding `[N-]=[N+]=Nc1ccccc1C[C@]1(C(=O)NCC(O)CO)COC(c2ccc(OCCCO)cc2)=N1` (stereo not given in full), the z-score is 0.586 in test [1]; -0.226 (inactive) in [2]; 0.303 (inactive) in test [3]; 1.19 (inactive) in [5]; 1.73 (inactive) in test [6]; 0.87 (inactive) in [7]. Also, the z-score in test [8] is -0.155 (inactive); in test [9], 0.747; in test [12] it was -1.57; in test [13] it was -6.04 (inactive); in [14], 0.0856 (inactive); in test [15], 0.636 (inactive). The composite z-score in test [4] is 1 (inactive); in test [10], 0.0449; in [11], -0.0462 (inactive); with XIP peptide (Xip251-270), 0.106.
With `CC1=C2[C@@H](CCc3ccccc3)OB(O)C[C@@H]2[C@@H]2C(=O)N(Cc3ccccc3)C(=O)[C@@H]2C1`, the z-score was -0.819 in test [1]; -4.86 (inactive) in test [2]; -0.249 (inactive) in test [3]; 0.118 (inactive) in test [5]; -0.849 (inactive) in test [6]; -0.204 (inactive) in test [7]. The z-score in [8] was -0.225 (inactive); in test [9], -0.26; in test [12], 1.62; in [13], -7.81 (inactive); in test [14], 0.235 (inactive); in test [15], 0.264 (inactive). Also, the composite z-score in test [4] is -1.71 (inactive); in test [10] it was -0.193; in [11], 0.291 (inactive); with XIP peptide (Xip251-270), 0.629.
Regarding `CN(C)C(=O)[C@]1(CCC(=O)OC(C)(C)C)N=C(c2ccc(OCCCO)cc2)O[C@@H]1c1ccccc1CN=[N+]=[N-]`, the z-score in test [1] is 1.52; in test [2] it was -0.756 (inactive); in test [3] it was 0.136 (inactive); in [5], -0.36 (inactive); in [6], -0.0274 (inactive); in test [7], 0.0547 (inactive). The z-score in [8] was -0.0727 (inactive); in test [9], 0.471; in test [12], -2.39; in test [13], -4.57 (inactive); in test [14] it was -0.165 (inactive); in [15], 0.152 (inactive). The composite z-score in test [4] was -0.369 (inactive); in test [10] it was -0.0501; in test [11], 0.0464 (inactive); in the test on XIP peptide (Xip251-270), 0.649.
On to `COC(=O)C1=CC(CCCO)=CC(c2ccc(CN3CCCC3)cc2)N(Cc2cccc(OC(F)(F)F)c2)C=C1C(=O)OC` (stereo not given), for which the z-score in test [1] was -0.721; in test [2] it was -1.54 (inactive); in [3], -0.728 (inactive); in [5] it was -0.407 (inactive); in [6], -0.287 (inactive); in [7] it was 0.509 (inactive). In addition, the z-score in test [8] was 0.701 (inactive); in test [9], -0.529; in [12], -2.09; in test [13], -5.07 (inactive); in [14] it was -0.268 (inactive); in [15], -0.184 (inactive). In addition, the composite z-score in [4] was -2.65 (inactive); in test [10], 0.166; in test [11] it was 1.68 (inactive); in the test with XIP peptide (Xip251-270), 0.677.
As for `[N-]=[N+]=NCc1ccccc1[C@@H]1OC(c2ccc(OCCCO)cc2)=N[C@]1(CCS(=O)(=O)c1ccccc1)C(=O)O`, the z-score in test [1] was -0.274; in test [2], -0.577 (inactive); in test [3], -0.906 (inactive); in [5] it was -0.0583 (inactive); in test [6], 0.275 (inactive); in [7], -0.447 (inactive). Also, the z-score in [8] was 0.0549 (inactive); in test [9], -1.4; in [12], 0.692; in [13], -4.86 (inactive); in test [14] it was 0.162 (inactive); in test [15], 0.23 (inactive). Also, the composite z-score is 0.456 (inactive) in test [4], 0.0537 in test [10], 0.573 (inactive) in test [11] and 0.964 with XIP peptide (Xip251-270).
As for `COc1cc(C(O)C2C=CC3C(=O)N(C)C(=O)C3N2Nc2ccccc2)cc(OC)c1OC` (stereo not given), the z-score in [1] is -0.237; in test [2], -2.86 (inactive); in test [3], 0.162 (inactive); in test [5] it was 0.586 (inactive); in test [6], 0.155 (inactive); in test [7], -0.654 (inactive). Besides, the z-score in test [8] is -0.852 (inactive); in [9], -0.0998; in test [12], -0.164; in [13], -3.7 (inactive); in [14], -0.129 (inactive); in [15] it was -0.0016 (inactive). Also, the composite z-score in test [4] was 0.377 (inactive); in test [10], 0.14; in [11], 1.13 (inactive); in the test on XIP peptide (Xip251-270), -0.0114.
For `[N-]=[N+]=Nc1ccccc1C[C@]1(C(=O)N2CCOCC2)COC(c2ccc(OCCCO)cc2)=N1`, the z-score was 1.27 in [1]; -3.78 (inactive) in [2]; 0.632 (inactive) in test [3]; -0.537 (inactive) in test [5]; -0.85 (inactive) in [6]; 1.08 (inactive) in test [7]. The z-score in [8] is 0.906 (inactive); in test [9] it was 1.02; in test [12] it was -2.03; in [13], -6.82 (inactive); in test [14], -0.488 (inactive); in [15], -0.338 (inactive). The composite z-score in test [4] is 0.265 (inactive); in test [10], 0.138; in test [11] it was 0.373 (inactive); in the test on XIP peptide (Xip251-270) it was 0.666.
As to `C=CC[C@@H](OC(=O)Nc1ccc(SC)cc1)c1ccc(O)c(F)c1`, the z-score in [1] is -0.227; in test [2] it was -15.5 (active); in [3], -2.32 (inactive); in test [5], 1.57 (inactive); in test [6], -6.97 (inactive); in test [7], 1.75 (inactive). The z-score in test [8] was 1.38 (inactive); in test [9], -0.872; in test [12], -0.671; in test [13] it was -1.19 (inactive); in test [14], -0.12 (inactive); in test [15], 0.539 (inactive). Moreover, the composite z-score in [4] is -1.9 (inactive); in test [10], -0.02; in test [11] it was 0.452 (inactive); with XIP peptide (Xip251-270), 0.257.
As for `C#CCN([C@@H](Cc1ccccc1)C(=O)OC)[C@@H](/C=C/C1CC1)[C@H](O)Cc1ccccc1`, the z-score in test [1] was 0.454; in test [2], -0.0746 (inactive); in [3], 1.4 (inactive); in test [5], -0.189 (inactive); in test [6] it was 0.0421 (inactive); in test [7], -0.622 (inactive). Further, the z-score is 0.03 (inactive) in [8]; 0.659 in test [9]; -1.12 in test [12]; -6.42 (inactive) in [13]; -0.121 (inactive) in [14]; 0.134 (inactive) in [15]. The composite z-score in test [4] is -0.371 (inactive); in [10], -0.175; in [11] it was -0.0272 (inactive); with XIP peptide (Xip251-270), -0.194.
`CC1CC/C=C\[C@H]2OC34C=CCN(c5ccc6ccccc6c5)C(=O)[C@H]3N(CCCO)C(=O)[C@@H]4C2C(=O)O1` (stereo not given in full): the z-score in [1] was -0.829; in test [2], 0.723 (inactive); in [3], -0.644 (inactive); in [5], -0.829 (inactive); in test [6], 0.822 (inactive); in [7], -0.587 (inactive). Further, the z-score in [8] is -0.723 (inactive); in [9] it was 0.0719; in [12], 0.293; in test [13] it was -5.63 (inactive); in test [14] it was 0.486 (inactive); in test [15] it was 0.104 (inactive). The composite z-score in [4] is 0.676 (inactive); in [10], 0.275; in test [11], -0.103 (inactive); in the test with XIP peptide (Xip251-270) it was 0.327.
